The list is not random: actives were taken first. Their share in the collection is about 0.28%.
hcGAS inh: blocks human cGAS activity. Q8N884. recombinant h-cGAS, ATP depletion, Kinase-Glo luminescence. AID 1259398. 290,000 compounds, 0.081% hits. inhibition, % at 12.5 µM
NPYLR7 ag: activates Aedes aegypti NPYLR7 receptor; HEK293T NPYLR7/Galpha15, GCaMP6s calcium fluorescence; AID 1259423; activation, % at 10 µM; 270,000 compounds, 0.15% hits; in the data active = activation above about 40%
mcGAS lum: inhibitors of mouse cGAS; Q8C6L5; recombinant cGAS, Kinase-Glo ATP depletion luminescence; inhibition, % at 12.5 µM; 160,000 compounds, 0.15% hits
Target sequence (Q8C6L5 whole entry, looked up): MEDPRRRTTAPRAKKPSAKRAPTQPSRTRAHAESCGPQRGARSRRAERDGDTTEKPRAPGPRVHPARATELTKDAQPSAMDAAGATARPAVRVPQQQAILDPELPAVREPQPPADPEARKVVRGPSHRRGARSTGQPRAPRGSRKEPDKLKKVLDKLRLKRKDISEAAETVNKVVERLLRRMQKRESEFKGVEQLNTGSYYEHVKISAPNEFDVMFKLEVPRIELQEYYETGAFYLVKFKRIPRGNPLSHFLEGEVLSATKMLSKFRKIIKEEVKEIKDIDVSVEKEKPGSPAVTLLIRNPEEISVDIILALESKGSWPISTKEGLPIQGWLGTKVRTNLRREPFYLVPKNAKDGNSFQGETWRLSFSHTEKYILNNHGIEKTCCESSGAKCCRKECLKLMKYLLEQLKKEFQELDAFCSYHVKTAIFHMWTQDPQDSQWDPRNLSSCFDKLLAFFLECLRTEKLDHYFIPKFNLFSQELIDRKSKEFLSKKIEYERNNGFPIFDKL
Large screens that a line does not name were inactive; ! = not active in a repeat. Cut-off read from the data, not from the text of the source, unless noted: active = inhibition above about 40%; inactive = the rest.

CCOC(=O)C1CCN(C(=O)CCCSc2nnc(-c3ccc(C)cc3)n2-c2ccccc2OC)CC1	none
Cc1cccc2ncc(C(=O)N3CCC4(CCNC(=O)CC4)CC3)c(=O)n12	none (no result: mcGAS lum)
CC(=O)C1=C(C)Nc2ncnn2C1c1ccco1 (stereo unspecified)	none (no result: mcGAS lum)
Cc1cc(O)c(CN2CCN(C)CC2)c2c1C(=O)/C(=C/c1ccncc1)O2	none
O=c1cc(-c2ccccc2)oc2c(O)c(O)ccc12	hcGAS inh 71.5 (no result: mcGAS lum)
CCN(CC)c1ccc2cc(C(N)=O)/c(=N\NC(N)=S)oc2c1	NPYLR7 ag 130
C#CCOC(=O)c1ccccc1C(=O)N(CC)CC	none (no result: mcGAS lum)
CCCNc1nc2ccccn2c(=O)c1C=C1SC(=S)N(CC(C)C)C1=O	none (no result: mcGAS lum)
COc1ccc(C2=NN(C(=O)CN3CCOCC3)C(c3nc4ccccc4[nH]3)C2)cc1 (stereo unspecified)	NPYLR7 ag 52
S=c1[nH]nc(-c2cccs2)o1	none (no result: mcGAS lum)
Cc1ccc(CN(Cc2ccc3c(c2)OCO3)C(=O)CN(CC2CCCO2)C(=O)Nc2ccc(F)cc2F)o1 (stereo unspecified)	none
N#CCCNN=Cc1cc(I)c(O)c(I)c1	hcGAS inh 55, mcGAS lum 99
O=C1c2ccc(O)c(O)c2C(=O)c2c(O)ccc(O)c21	hcGAS inh 46.8, mcGAS lum 79.4 (no result: NPYLR7 ag)
NC(=O)c1ncn(C2O[C@H](CO)[C@@H](O)[C@H]2O)c1N (stereo partly specified)	none (no result: mcGAS lum)
CCOC(=O)c1ccc(N=c2oc3cc(O)ccc3cc2-c2nc3ccccc3[nH]2)cc1	NPYLR7 ag 120
Cc1ccc(Nc2nc3c([nH]2)c(=O)n(C)c(=O)n3C)cc1	none
O=C1c2cccc([N+](=O)[O-])c2C(=O)N1CNc1ccc(Br)cc1	none (no result: mcGAS lum)
Cc1nc(N)c(C#N)c(-c2cccs2)c1C	none (no result: mcGAS lum)
CCN(CC)c1ccc2cc(C(N)=O)c(=NCc3ccccc3)oc2c1	none (no result: mcGAS lum)
C=C(C)Cn1c(C(=O)N2CCN(C(=O)CCC(=O)OCC)C(C)C2)cc2ccoc21 (stereo unspecified)	NPYLR7 ag 57
COc1cc(/C=C2\SC(=S)N(c3cccc(C(=O)O)c3)C2=O)ccc1O	NPYLR7 ag 52.3
O=C1N=c2ccccc2=C1c1sc(=S)n(-c2ccccc2)c1O	none
CCOc1ccccc1CN1CCN(Cc2c[nH]c3ccccc23)CC1CCO (stereo unspecified)	none (no result: mcGAS lum)
CSc1ccccc1NC(=O)c1cccc2cccnc12	none (no result: mcGAS lum)
Cc1cc(C)c2c3c([nH]c2c1)CCC(NC(=O)CCc1ccc2c(c1)OCO2)C3 (stereo unspecified)	none
O=C1OC(c2ccc(Cl)c([N+](=O)[O-])c2)=N/C1=C\c1cc2cc3c4c(c2oc1=O)CCCN4CCC3	NPYLR7 ag 123.2
O=c1oc2c(Br)c(O)c(Br)cc2s1	hcGAS inh 41, mcGAS lum 76
O=C1CCCCC1C1(O)C(=O)Nc2ccccc21 (stereo unspecified)	none
COc1cc(NS(=O)(=O)NCc2ccccc2)cc(OC)c1	none (no result: mcGAS lum)
O=C(CC(c1cccc([N+](=O)[O-])c1)c1c[nH]c2ccccc12)N1CCN(c2ccccc2F)CC1 (stereo unspecified)	none
COc1ccccc1-c1cc(C(=O)NCCCN2CCOCC2)n2nc(-c3ccc(Cl)cc3)cc2n1	mcGAS lum 42
COc1ccc(OC)c(CCNc2nc3cnc(-c4ccc5c(c4)OCO5)cc3n2C)c1	NPYLR7 ag 71
CCN1C(=O)/C(=C/c2ccc(N(C)C)cc2)SC1=S	none
CCOc1ccc2nc(Nc3nc(C)c(C)c(C)n3)nc(C)c2c1	none
Cc1cc(CNC(=O)c2ccc3oc(CCc4ccccc4)nc3c2)nn1C	none
Cc1ccc(C2=NC(=Cc3ccc(N4CCOCC4)s3)C(=O)O2)cc1[N+](=O)[O-]	none (no result: mcGAS lum)
CCCc1[nH]n(-c2ccc(Cl)cc2)c(=O)c1/C=C1\NC(=O)N(Cc2cccc(C)c2)C1=O	none
CCN(CC)C(=O)Cn1nc(-c2cccs2)c2sc(C)nc2c1=O	none
Cc1oc(-c2cc3c(cc2Cl)OCO3)nc1CN1CCCCC1c1nccs1 (stereo unspecified)	none (no result: mcGAS lum)
COc1cccc(CNC(=O)c2ccc(-c3cc(-c4cccc(C(F)(F)F)c4)n[nH]3)cc2)c1	mcGAS lum 103.8
O=C(Nc1nc(-c2nc3ccccc3s2)cs1)c1ccc([N+](=O)[O-])o1	none
COc1ccc(C(C)N(C)NC(=O)C(O)(c2ccc(OC)cc2)c2ccc(OC)cc2)cc1 (stereo unspecified)	none (no result: mcGAS lum)
Cc1ccc2oc(CN(Cc3ccncc3)C(=O)C(C)Oc3ccccc3)nc2c1 (stereo unspecified)	none
COc1ccccc1CCC(=O)N1CCc2c(c(C(=O)O)nn2CC2CC2)C1	none (no result: mcGAS lum)
Cc1ccc(-n2ncc3c(=O)n(NC(=O)c4ccccc4C)cnc32)cc1C	none (no result: mcGAS lum)
CCc1nnc(NC(=O)c2cc(C)no2)s1	mcGAS lum 46
O=C1C(=Cc2ccccc2O)NC(=S)N1Cc1ccco1	NPYLR7 ag 80.1
CC(=O)NCCc1ccc(O)c(O)c1	NPYLR7 ag 88
COC(=O)c1ccc(C=CC(=O)c2ccc(OC)cc2)cc1	none
COc1ccc(Nc2nnc(-c3cc4cc(Cl)ccc4oc3=O)s2)c(OC)c1	none
NC(=O)c1nc(-c2ccccc2Cl)nc2c1[nH]c(=O)n2-c1ccccc1F	none
O=c1[nH]c2ccc(S(=O)(=O)N3CCCC3)cc2[nH]c1=O	none (no result: mcGAS lum)
CCOC(=O)C1=C(C)NC(C)=C(C(=O)OCC)C1c1cc(Cl)ccc1OC(F)F	NPYLR7 ag 50
COc1ccc(-c2coc3cc(O)ccc3c2=O)c(O)c1O	hcGAS inh 50.8, mcGAS lum 68.0 (no result: NPYLR7 ag)
COCCCn1c(C)cn2c3c(=O)n(Cc4ccc(Cl)cc4)c(=O)n(C)c3nc12	none (no result: mcGAS lum)
Cc1nnc(CN2CCCc3cc(C(C)C)ccc32)n1C	none (no result: mcGAS lum)
CN1C(=CC=C(C#N)C#N)C=Cc2ccccc21	none (no result: mcGAS lum)
O=C(NCc1nnnn1-c1ccccc1)c1ccccc1C1CCNC1 (stereo unspecified)	none (no result: mcGAS lum)
O=C1NC(=S)SC1=Cc1ccc(F)c(F)c1	none
O=C(O)C1C2CC3C1C(=O)Oc1ccccc1C1c4sc(=O)[nH]c4SC2C13 (stereo unspecified)	none
CSc1nc2c(cnn2Cc2ccccc2)c(=O)[nH]1	none (no result: mcGAS lum)
N#Cc1ccc(NC2CCN(C(=O)C3CC3)CC2)nc1	none (no result: mcGAS lum)
CCN(CC)CCNC(=O)c1c(C)[nH]c(/C=C2/C(=O)Nc3ccc(F)cc32)c1C	NPYLR7 ag 60 (no result: mcGAS lum)
CCOC(=O)c1nn(-c2ccccc2)c(=O)c2c(NC(=O)c3ccc(Cl)cc3)scc12	none
Cc1cc2c(C(C)C)c(O)c(O)c(C=O)c2c(O)c1-c1c(C)cc2c(C(C)C)c(O)c(O)c(C=O)c2c1O	mcGAS lum 48!
CNc1nc(NCc2ccccc2)c2sccc2n1	none (no result: mcGAS lum)
CCOC(=O)c1c(-c2ccccc2)csc1N=Cc1nc(-c2ccco2)oc1O	NPYLR7 ag 141
O=c1[nH]c2ccccc2n2c(=S)[nH]nc12	mcGAS lum 52.3
O=C(O)c1cc(O)c2c(O)c3c(O[C@H]4O[C@H](CO)[C@@H](O)[C@H](O)[C@H]4O)cccc3c(-c3c4cc(C(=O)O)cc(O)c4c(O)c4c(O[C@H]5O[C@H](CO)[C@@H](O)[C@H](O)[C@H]5O)cccc34)c2c1	hcGAS inh 42! (no result: mcGAS lum)
O=C1NC(=O)C(=Cc2cccc(Cl)c2Cl)S1	none (no result: mcGAS lum)
CC(Nc1ccc(S(=O)(=O)N2CCCC2)cn1)C1CC2CCC1C2 (stereo unspecified)	none (no result: mcGAS lum)
O=C(O)C=C1C(=O)Nc2ccccc21	none
